{
  "source": "PubChem BioAssay AID624002",
  "about": "(National Center for Advancing Translational Sciences (NCATS), 2012)",
  "note": "Some of the results follow. Records with an inconclusive call do not appear. The source made the active and inactive calls. Calls follow the shape of the dose curve; as a rule, active = well fitted inhibition curve with a large enough effect; inconclusive = small, poorly fitted or top-dose-only effect; inactive = no such curve, though single readings can be large or run the other way. Potency is read from the fitted curve at half-maximal effect.",
  "data": [
    {"molecular_target": "Isocitrate dehydrogenase [NADP] cytoplasmic (Homo sapiens) (UniProt O75874)", "sequence (O75874 whole entry R132H, stated change not applied)": "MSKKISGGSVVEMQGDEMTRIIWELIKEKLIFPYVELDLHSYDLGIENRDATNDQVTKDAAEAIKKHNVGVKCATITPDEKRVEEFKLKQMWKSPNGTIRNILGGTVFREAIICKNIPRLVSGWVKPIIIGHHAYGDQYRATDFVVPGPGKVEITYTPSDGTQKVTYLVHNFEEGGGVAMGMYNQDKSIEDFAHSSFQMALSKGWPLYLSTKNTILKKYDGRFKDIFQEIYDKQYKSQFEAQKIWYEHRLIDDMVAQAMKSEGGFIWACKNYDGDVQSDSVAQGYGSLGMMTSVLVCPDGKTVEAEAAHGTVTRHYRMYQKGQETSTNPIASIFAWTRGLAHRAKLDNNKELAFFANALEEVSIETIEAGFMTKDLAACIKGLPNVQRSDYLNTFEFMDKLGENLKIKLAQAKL", "assay": "qHTS for Inhibitors of mutant isocitrate dehydrogenase 1 (IDH1): Confirmation of Cherrypicks; also: nearly all actives have a fitted effect of over 50% in size", "conditions": "IDH1 R132H enzyme, NADPH diaphorase/resazurin fluorescence; series mostly up to 76.6 µM", "from_the_text": "Malignant glioblastomas (WHO grade IV), including primary and secondary glioblastomas, are among the most lethal with a median survival of one year, and unfortunately they are also the most prevalent type of brain tumors. By and large the standard of care of gliomas remains the use of the oral alkylating agent temozolomide and radiotherapy following surgical tumor resection. There is an urgent unmet medical need for novel therapeutics for gliomas. IDH mutations occur in up to 70% of grade II-IV secondary glioblastomas, and IDH1 R132H is the most prevalent mutation. […] Wild-type IDH1 catalyzes the conversion of isocitrate to -ketoglutarate with the concomitant reduction of NADP+ to NADPH. In contrast, IDH1 R132H catalyzes the conversion of -ketoglutarate to 2-hydroxyglutarate (2-HG) with the concomitant oxidation of NADPH to NADP+ [5]. Recently, a second significant advancement for the field was the finding that IDH is an oncogene, and that its metabolic product 2-HG may contribute to the pathogenesis of IDH-mutated cancers. […] Although this link to cancer is tantalizing, the direct evidence of how 2-HG drives pathogenesis of gliomas and AML remains a subject of further research. The goal of this screen is to find small-molecule inhibitors of IDH1 R132H using a biochemical assay that measures substrate NADPH consumption through the use of a diaphorase/resazurin-coupled system. Inhibition of the IDH1 R132H enzymatic reaction leads to an increase in the amount of NADPH relative to a DMSO control and a concomitant increase in the fluorescence of the diaphorase/resazurin enzyme product resorufin at 590 nm. Compounds were screened as a concentration-titration series that ranged from 76 microM to 0.15 uM. NIH Molecular Libraries Probe Production Network [MLPCN] NIH Chemical Genomics Center [NCGC] MLSCN Grant: R03 DA032129 PI Name: Dr. Lenny Dang\nEnzyme buffer was dispensed into black, solid 1536-well plates at 3 microL/well in 20 mM Tris buffer, pH 7.5, containing final concentrations of 10 mM MgCl2, 20 mM NaCl, 0.001% Tween20, 0.05% BSA, 2 mM beta-ME and 5.2 nM IDH1 R132H. Then, 23 nL of compounds or DMSO were delivered to each well using a pin tool. The inherent compound fluorescence was measured at this point at 590 nm on a ViewLux plate reader (Ex 525, Em 598, bodipy filter). The substrate buffer (3 uL; 20 mM Tris buffer, pH 7.5, containing final concentrations of 10 mM MgCl2, 20 mM NaCl, 0.001% Tween20, 0.05% BSA, 0.008 mM NADPH, and 1 mM a-ketoglutarate) was added to start the enzymatic reaction, and the plate was briefly spun at 270xg. After the reaction was allowed to progress for 80 minutes at room temperature, the remaining NADPH was detected with the diaphorase/resazurin-coupled system. Three microL of detection buffer (20 mM Tris buffer, pH 7.5, containing final concentrations of 10 mM MgCl2, 20 mM NaCl, 0.001% Tween20, 0.05% BSA, 0.53 uM diaphorase and 0.012 mM resazurin) was added, and after 5 minutes the fluorescence at 590 nm was measured on an Envision plate reader (Ex 544, Em 590, bodipy filter, 10 flashes). The %Activity was determined from the corrected fluorescence values. As no specific IDH1 R132H inhibitors have been identified in the literature, 1x (5.2 nM) and 0x IDH1 R132H enzyme controls (untreated) were included to normalize % Activity of identified inhibitors; 0x enzyme values corresponded to 100 % Activity (full inhibition), while 1x IDH1 R132H enzyme values were used to normalize 0 %A ctivity (no inhibition). Concentration-response curves were fitted to the signals arising from the resulting fluorescence. The concentration-response curves were then classified based on curve quality (r2), response magnitude and degree of measured activity, and compounds were subsequently categorized based on their curve class. […] Keywords: Isocitrate dehydrogenase, IDH1, IDH1 R132H, 2-HG, 2-hydroxyglutarate, AML, glioma, MLSMR, MLPCN, NIH Roadmap, qHTS, NCGC", "values": [
      {"smiles": "CCC(C)(C)NC(=O)C(c1cccn1C)N(Cc1ccc(C)cc1)C(=O)Cn1nnc2ccccc21", "note": "(centres undefined)", "Potency": "25.1 µM (active)"},
      {"smiles": "COc1cc(/C=C2/C(=O)ON=C2C)ccc1OCc1ccccc1F", "Potency": "44.7 µM (active)"},
      {"smiles": "COc1cc2c(-c3ccc4c(c3)OCO4)c(-c3ccsc3)oc(=O)c2cc1OC", "Potency": "6.31 µM (active)"},
      {"smiles": "O=C1c2cccc3cccc(c23)C(=O)N1CCCCCc1n[nH]c(=S)o1", "Potency": "39.8 µM (active)"},
      {"smiles": "CCCCOc1ccc(CN2C(=O)C(=O)c3cc(Br)cc(C)c32)cc1OC", "Potency": "22.4 µM (active)"},
      {"smiles": "Cc1ccc2nc(N3C(=O)C(O)=C(C(=O)c4ccco4)C3c3cccc(O)c3)sc2c1", "note": "(centres undefined)", "Potency": "28.2 µM (active)"},
      {"smiles": "CCOC(=O)c1oc2c(CN3CCN(CCO)CC3)c(O)c(CC)cc2c(=O)c1-c1nc2ccccc2s1", "Potency": "22.4 µM (active)"},
      {"smiles": "COc1cc(/C=C2/SC(=S)N(Cc3ccccc3)C2=O)cc(OC)c1O", "Potency": "39.8 µM (active)"},
      {"smiles": "CCCNc1ncnc2c1c(-c1ccccc1)cn2-c1ccc(OCC)cc1", "Potency": "11.2 µM (active)"},
      {"smiles": "C(=N/Nc1cc(N2CCOCC2)nc(N2CCOCC2)n1)/c1ccccc1", "Potency": "39.8 µM (active)"},
      {"smiles": "Cc1nc(-c2ccc(Cl)cc2)sc1C(=O)CBr", "Potency": "44.7 µM (active)"},
      {"smiles": "CCCOc1ccc(C2c3c(-c4ccccc4O)n[nH]c3C(=O)N2Cc2cccnc2)cc1", "note": "(centres undefined)", "Potency": "14.1 µM (active)"},
      {"smiles": "O=C(NC(Nc1nc2ccc([N+](=O)[O-])cc2s1)(C(F)(F)F)C(F)(F)F)c1ccccc1", "Potency": "3.55 µM (active)"},
      {"smiles": "CCCCC(=O)NC(c1ccc(OC)c(OC)c1)c1ccc2cccnc2c1O", "note": "(centres undefined)", "Potency": "inactive"},
      {"smiles": "Cn1c(COc2ccc(Cl)cc2)nc2ccccc2c1=O", "Potency": "inactive"},
      {"smiles": "CCCc1nc2c(c(=O)c3ccccc3n2C)c(=O)n1C1CCCCCC1", "Potency": "8.91 µM (active)"},
      {"smiles": "CCOC(=O)c1ccc(N2C(=O)c3n[nH]c(-c4ccco4)c3C2c2ccc(O)cc2)cc1", "note": "(centres undefined)", "Potency": "39.8 µM (active)"},
      {"smiles": "Cc1nc(C)c(C(=O)N(c2ccc(C)c(C)c2)C(C(=O)NCc2ccco2)c2ccccc2)s1", "note": "(centres undefined)", "Potency": "17.8 µM (active)"},
      {"smiles": "Cc1cccc(N(C(=O)Cc2cccs2)C(C(=O)NC2CCCC2)c2ccsc2)c1", "note": "(centres undefined)", "Potency": "3.55 µM (active)"},
      {"smiles": "Cc1ccc(-c2nn(-c3ccccc3)cc2/C=C2\\SC(=S)N(CCCCCC(=O)O)C2=O)o1", "Potency": "22.4 µM (active)"},
      {"smiles": "COc1ccc(/C=N/Nc2cc(N3CCOCC3)nc(C)n2)c(OC)c1", "Potency": "15.8 µM (active)"},
      {"smiles": "CCCc1[nH]nc2c1C(c1ccc(OC)c(Cn3nc(C)c(Br)c3C)c1)C(C#N)=C(N)O2", "note": "(centres undefined)", "Potency": "31.6 µM (active)"},
      {"smiles": "COc1ccc(/C=C2/SC(=O)N(CCCCCC(=O)Nc3ccccc3C(=O)O)C2=S)cc1", "Potency": "39.8 µM (active)"},
      {"smiles": "COC(=O)c1ccc(-c2c(-c3ccccc3)ncc3cc(OC)c(OC)cc23)cc1", "Potency": "12.6 µM (active)"},
      {"smiles": "CC(C)Nc1nc(N(c2ccccc2)c2ccccc2)nc(-n2ccnc2)n1", "Potency": "39.8 µM (active)"},
      {"smiles": "N#CC1=C(N)C(C#N)(C#N)[C@H](c2ccsc2)[C@H]2COCC=C12", "Potency": "44.7 µM (active)"},
      {"smiles": "COc1ccc(C(CCN(Cc2ccc(OC)c(OC)c2)C(=O)CCl)c2ccccc2)cc1", "note": "(centres undefined)", "Potency": "15.8 µM (active)"},
      {"smiles": "COC(=O)c1cccc(N(C(=O)c2ccco2)C(C(=O)NC2CCCC2)c2ccco2)c1", "note": "(centres undefined)", "Potency": "22.4 µM (active)"},
      {"smiles": "COc1ccc(Cl)cc1-n1c(=S)sc2c(=O)n(-c3ccc(F)cc3)c(SCC(=O)O)nc21", "Potency": "7.94 µM (active)"}
    ]}
  ]
}
